Several values for one entry are separate records, joined by “and”; a condition that tells them apart may be missing. Equal values may be shown once. Screen size: about 360,000 compounds; about 11,000 (3.1%) were called active. Many of the other results were omitted from the sample, so actives are more common in it than they were. Unmarked numbers belong to inactive results. Cut-off read from the data, not from the text of the source: active = activity change below about -30%; inactive = the rest.
These compounds were tested against D(1A) dopamine receptor (Homo sapiens) (UniProt P21728) (assay: Antagonist of Human D 1 Dopamine Receptor: qHTS). Conditions: HEK293 TREx D1 cells, calcium flux, dopamine EC80; at 10 µM; stronger effect = lower value.
D(1A) dopamine receptor (Homo sapiens), sequence (P21728 whole entry, looked up): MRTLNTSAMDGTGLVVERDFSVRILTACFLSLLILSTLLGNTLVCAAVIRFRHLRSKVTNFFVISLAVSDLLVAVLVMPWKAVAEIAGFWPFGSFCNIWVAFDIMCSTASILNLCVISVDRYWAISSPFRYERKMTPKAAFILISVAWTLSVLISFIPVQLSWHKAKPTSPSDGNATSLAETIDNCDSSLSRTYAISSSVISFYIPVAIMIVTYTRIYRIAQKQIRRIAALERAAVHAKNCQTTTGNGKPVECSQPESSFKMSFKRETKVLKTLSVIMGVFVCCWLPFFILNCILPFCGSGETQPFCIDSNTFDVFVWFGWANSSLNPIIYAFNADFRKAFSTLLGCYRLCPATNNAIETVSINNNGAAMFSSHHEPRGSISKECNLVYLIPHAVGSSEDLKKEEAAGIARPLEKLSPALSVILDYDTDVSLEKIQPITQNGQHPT
How it was run: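 After overnight tetracycline induction at 30 C, force-coupled D1 HEK293 cells took up a no-wash calcium dye at room temperature. Compounds were added and monitored 180 s, and the response to EC80 dopamine was then recorded.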
% is set by controls: 0 for no effect and ±100 for the full control effect.

SMILES	activity change, negative = inhibition
CC1=C(C(=O)N2CCN(c3cccc(C(F)(F)F)c3)CC2)C2(CCCCC2)OC1=O	-3.32%
CCOC(=O)CN(C)Cc1c[nH]c2ccccc12	0.896%
CC(=O)Nc1ccc(NC(=O)C2CCCN(S(=O)(=O)c3ccc4c(c3)CCCC(=O)N4)C2)cc1 (centres undefined)	0.61%
CCc1ccc(S(=O)(=O)c2nnn3c2nc(NCc2ccccc2OC)c2cc(Cl)ccc23)cc1	2.93%
COc1ccc(C)cc1-n1c(-c2ccc(C)cc2)cc2c1CC(C)(C)CC2=O	12.6%
COc1ccc(NC(=O)Nc2cccc(-c3noc(C)n3)c2)cc1	8.89%
CCOC(=O)c1cc(NC(=O)c2ccc(Cl)cc2)c(=O)oc1-c1ccccc1	-34.6% (active)
COc1cc(Cl)ccc1OCc1cc(C(=O)N(C)CCc2c(C)n[nH]c2C)no1	-50% (active)
CN(C(=O)c1cccc(OC2CCN(S(=O)(=O)N(C)C)CC2)c1)C1CCOC1 (centres undefined)	-17.2%
O=C(NCc1ccc(Cl)cc1)c1cc2c(nc3sccn32)s1	-58.9% (active)
O=C(CNC(=O)c1ccccc1)OC(C(=O)Nc1cc([N+](=O)[O-])ccc1F)c1ccccc1 (centres undefined)	4.21%
Cc1ccc(Cn2c(CCCNC(=O)C3CCCCC3)nc3ccccc32)cc1	10.5%
COc1ccc(/C=C/c2noc(-c3ccccc3O)n2)cc1OC	4.82%
CC(=O)c1cccc(NC(=O)c2nc(-c3ccccc3)n(-c3cccc(C)c3)n2)c1	-15.7%
O=C(CCn1c(=O)c2ccccc2n(Cc2ccc(Cl)cc2)c1=O)NCc1ccc2c(c1)OCO2	-2.86%
COc1ccccc1NC(=O)Nc1nnc(Cc2ccc(F)cc2)s1	-35.5% (active)
O=C(COC(=O)C1CCCCC1)Nc1ccc([N+](=O)[O-])cc1	-34.5% (active)
Cc1ccccc1NC(=O)CN1C(=O)C(C)(C)c2ccccc21	10.3%
CCOC(=O)C(=CNNc1ccsc1C(=O)OC)C(=O)OCC	12.1%
O=C(Cc1csc(Nc2nc(=S)[nH]c3ccccc23)n1)NCCCN1CCN(c2cccc(Cl)c2)CC1	-56.6% (active)
CCC(=O)N1c2ccccc2CC1C(=O)N1CCN(c2cccc(OC)c2)CC1 (centres undefined)	-5.92%
CCOc1ccccc1C(=O)NCC(c1ccc(N(C)C)cc1)N1CCCC1 (centres undefined)	-18.8%
CCOc1ccccc1NC(=O)C1CCCN(S(=O)(=O)c2cn(C)cn2)C1 (centres undefined)	-15.7%
COc1ccccc1NC(=O)CCC(=O)N1CC(C)Oc2ccc(C)cc21 (centres undefined)	7.34% and 2.65%
O=C(NCCc1ccccc1)c1ccc2c(c1)N(Cc1ccccc1)C(=O)c1ccccc1S2(=O)=O	-40.3% (active)
O=C(/C=C/c1cccc([N+](=O)[O-])c1)NCCSCc1ccco1	-26.7%
COc1ccc(N2CCN(C(=O)C3CCCN(C(=O)c4cc5sccc5n4C)C3)CC2)cc1 (centres undefined)	-16.9%

SMILES	activity change, negative = inhibition
O=C(CSc1ncc(CO)n1Cc1ccc(F)cc1)NCc1ccco1	-2.59%
C#CCOCCOCCOCCNc1nc(N2CCN(C(=O)[C@H](CCC(=O)O)n3cc(C(N)CO)nn3)CC2)nc(N2CCN(C(=O)[C@H](CCCCN)n3cc(C(N)[C@H](C)CC)nn3)CC2)n1 (some centres undefined)	-39.7% (active)
C=CCOc1ccc(Cl)cc1CNCCCN1CCOCC1	-32.4% (active)
C#CCOCCOCCOCCNc1nc(N2CCN(C(=O)[C@H](C(C)C)n3cc(CCO)nn3)CC2)nc(N2CCN(C(=O)[C@H](C(C)C)n3cc(CCO)nn3)CC2)n1	7.62%
Cc1ccc(CCNC(=O)c2nnc(Cc3cccc(F)c3)o2)cc1	-1.29%
CCOc1ccccc1NC(=O)Cn1c(=O)n(-c2cccc(C)c2)c(=O)c2c1c1cc(OC)ccc1n2C	9%
CCSc1ncc(Cl)c(C(=O)Nc2c(C(=O)c3ccccc3)oc3ccccc23)n1	-6.04%
O=C(Nc1nnc(C2CC2)s1)C1=NN(C2CCS(=O)(=O)C2)C(=O)CC1 (centres undefined)	-30.2% (active)
Oc1ccccc1-c1nc(/C=C/c2ccc(F)cc2)no1	3.54%
O=C(CN1CCN(c2ccc(F)cc2)CC1)Nc1cccc(C(F)(F)F)c1	-2.58%
CC(CNC(=O)c1nnc(Cc2cccc(F)c2)o1)c1ccccc1 (centres undefined)	0.636%
COc1cccc(C(=O)Nc2ccc(-c3cc(C(F)(F)F)nn3-c3ccccc3)cc2)c1	-9.33%
CCn1cc(C(=O)N2CCN(c3cc(Cl)ccc3C)CC2)c(=O)c2cc(S(=O)(=O)N3CCCC3)ccc21	-6.15%
CCOC(=O)c1ccc(NC(=O)C2CC(=O)Nc3nc4ccccc4n32)cc1 (centres undefined)	2.09%
COc1ccc(-n2nc(C(=O)NCCc3ccc(Cl)cc3)c3c4ccccc4n(C)c3c2=O)cc1Cl	-3.18%
O=C(CSc1nnc(-c2ccc(NS(=O)(=O)c3ccccc3)cc2)o1)NCC1CCCO1 (centres undefined)	-3.8%
O=C(Cc1ccc(S(=O)(=O)N2CCOCC2)s1)NCCC(c1ccccc1)c1ccccc1	2.72%
CCc1nnc(SCc2nc(-c3cccc(C)c3)oc2C)c2cc3sc(C)cc3n12	8.82%
CN(c1cccc(NC(=O)c2ccc(CN3CCc4ccccc4C3)cc2)c1)S(C)(=O)=O	-37.7% (active)
CCN(CC)c1ccc(NC(=O)CN2C(=O)c3cccnc3Oc3ccc(Cl)cc32)c(C)c1	-6.59%
O=CN1CCN(C(=O)c2ccc3c(c2)OCO3)CC1	11.7%
O=C(c1ccc2c(c1)N(Cc1ccccc1)C(=O)c1ccccc1S2(=O)=O)N1CCC(Cc2ccccc2)CC1	-25.2%
COCCN(Cc1ccccc1)C(=O)Cc1ccc(S(=O)(=O)N2CCOCC2)s1	-46% (active)
Cc1cc(C)cc(NS(=O)(=O)c2ccc3[nH]cc(C(=O)N4CCCCC4)c(=O)c3c2)c1	-3.92%
CCOc1cccc(NC(=O)CSc2ncc(-c3ccc(Cl)cc3)[nH]2)c1	-2.12%
CN1CCN(S(=O)(=O)c2ccc(NC(=O)C3CCCO3)cc2)CC1 (centres undefined)	-2.7%
O=C(CNC1CCCCC1)NCC1(c2ccccc2)CCCC1	4.83%
